{"source": "PubChem BioAssay AID1347156", "about": "(National Center for Advancing Translational Sciences (NCATS), 2019)", "note": "Records with an inconclusive call do not appear. Unmarked numbers belong to inactive results. The source made the active and inactive calls. Calls come from the whole dose curve; as a rule, active = well fitted cell-killing curve with a large enough effect; inconclusive = small, poorly fitted or top-dose-only effect; inactive = flat fitted curve, though single readings scatter. % is set by controls: 0 for no effect and ±100 for the full control effect; potency is the fitted concentration of half-maximal effect.", "data": [{"assay": "DAPI mCherry counterscreen qHTS for Zika virus inhibitors; note: nearly all actives have a fitted effect of over 55% in size", "details": "Vero cells, DAPI nuclear count cytotoxicity, imaging 48-72 h, infected with Zika reporter virus, MOI 1; series mostly up to 32.6 µM; activity change, negative = cell loss: at the top concentration", "source_text": "Assay Submitters (PI): Avindra Nath, Ph.D., National Institute of Neurological Disorders and Stroke (NINDS), Bethesda, MD Radhakrishnan Padmanabhan, Ph.D., Georgetown University (GU), Washington D.C. Zika Virus causes congenital defects, including microcephaly and is associated with Guillain-Barre syndrome, eningoencephalitis and myelitis in infected adult. […] Using a target-based approach, we hope to establish a screening paradigm to uncover novel, cell-active NS2B-NS3 protease (Zika Virus) specific inhibitors from NCATS' collection of small molecules using qHTS. […] Four assay panel was created to identify potential Zika Virus inhibitors. Namely, (1) GU unlinked NS2B-NS3 AMC tagged protease qHTS, (2) GU unlinked NS2B-NS3 Rhodamine tagged protease qHTS, (3) NINDS linked NS2B-NS3 AMC tagged protease qHTS, (4) NINDS linked NS2B-NS3 Rhodamine tagged protease qHTS. Active compounds were re-acquired and re-screened to confirm inhibition. Inhibitors were further screened against various confirmatory and counterscreens in dose response format. […] A DAPI (mCherry counterscreen) which determine Vero cell cytotoxicity was used to exclude false positive compounds. […] Early Translation Branch (ETB) National Center for Advancing Translational Sciences (NCATS), Rockville, MD National Institute of Health (NIH), Bethesda, Maryland\n384 well ZIKV-mCherry & mCherry DAPI counterscreen: We have developed a new orthogonal imaging assay in 384-well plate format, which uses recombinant virus ZIKV-mCherry in Vero cells. Briefly, 30 microL of Vero cells derived from a green monkey cell line, were dispensed by Multidrop Dispenser into a clear solid bottom black 384 well plate (ultracarrier, Perkin Elmer LifeSciences) at a concentration of 5,000 cells per well. The plate was incubated overnight in a CO2 incubator at 37 degrees C. Compounds were delivered as a 126 nL DMSO solution by Kalypsys pintool transfer. Following compound transfer, 10 microL of ZIKV-mCherry was added at an MOI of 1 and incubated in a CO2 incubator for 48-72 hrs at 37 degrees C. After sufficient incubation of infected cells in test plates, 8 microL of 32% PFA was dispensed into assay plates to fix cells and incubated for 20 min at room temperature. Plates were washed 3 times with PBS using BioTek EL406 microplate washer/dispenser. After washing, 30 microL of PBS with 0.01% TX-100 containing Hoechst dye was dispensed into the each well of the plates for nuclear staining. 384-well plates were imaged on an automated, widefield high content imager (INCell 2200, GE Healthcare) using a 10x/0.45 NA lens and standard DAPI (nuclear stain) and mCherry (cy5) excitation and emission filters. The TIFFs were quantitated using the canned Multi Target Analysis protocol (GE Investigator Workstation software v3.7.2). Briefly, nuclei from the DAPI channel were identified using top hat segmentation and a sensitivity setting of 96 and minimum size area of 35 microm2. A recombinant Zika viral infection was monitored in the Cy5 channel (cells) using a 2 microm collar dilation from the nuclear bitmap. mCherry objects with an average nuclear RFU intensity above 450 (3 stdev above mean negative control wells) were considered \"mcherry positive\" and data was analyzed by percent infection rate.", "units": {"activity change, negative = cell loss": "%"}, "values": [{"smiles": "CCc1oc2ccccc2c1C(=O)c1cc(Br)c(O)c(Br)c1", "Potency": "11.2 µM (active)"}, {"smiles": "COc1ccc(Br)cc1S(=O)(=O)NC(=O)/C=C/c1ccccc1Cc1ccc2ccccc2c1", "Potency": "31.6 µM (active)"}, {"smiles": "CC(C)=CCOc1ccc(/C=C/C(=O)c2ccc(OCC=C(C)C)cc2OCC(=O)O)cc1", "Potency": "25.1 µM (active)"}, {"smiles": "O=C(Nc1ccc(S(=O)(=O)N2CCOCC2)cc1)c1cc(Cl)ccc1NS(=O)(=O)c1ccc(Cl)s1", "Potency": "15.8 µM (active)"}, {"smiles": "O=C(O)c1c(Br)c(Br)c(Br)c(Br)c1C1c2ccc(O)cc2Oc2cc(O)ccc21", "Potency": "20 µM (active)"}, {"smiles": "N#Cc1c(O)c2c(-c3ccc(-c4ccccc4O)cc3)csc2[nH]c1=O", "activity change, negative = cell loss": -14.6}, {"smiles": "O=S(=O)(O)c1ccc2c(N=Nc3ccc(S(=O)(=O)O)c4ccccc34)c(O)c(S(=O)(=O)O)cc2c1", "activity change, negative = cell loss": -4.02}, {"smiles": "O=C(Nc1cccc2c(=O)cc(-c3nn[nH]n3)oc12)c1ccc(OCCCCc2ccccc2)cc1", "Potency": "35.5 µM (active)"}, {"smiles": "Cc1ccc(-n2[nH]c(C)c(N=Nc3cccc(-c4cccc(C(=O)O)c4)c3O)c2=O)cc1C", "Potency": "14.1 µM (active)"}, {"smiles": "Fc1cc(C2=Nn3c(COc4ccc(Cl)cc4Cl)nnc3S/C2=C\\c2ccc(-c3ccc(Cl)cc3)o2)c(Cl)cc1Cl", "activity change, negative = cell loss": -9.03}, {"smiles": "Cc1ccc(NC(=O)c2ccc3c(O)c(S(=O)(=O)c4ccccc4)c(=O)[nH]c3c2)cc1Cl", "activity change, negative = cell loss": -17}, {"smiles": "CN(CC(=O)N(Cc1ccc(C2CCCCC2)cc1)c1ccc(C(=O)O)cc1)S(=O)(=O)c1c(F)c(F)c(F)c(F)c1F", "Potency": "5.62 µM (active)"}, {"smiles": "Cc1c(C)n(Cc2ccc(-c3ccccc3C(=O)O)cc2)c2ccc(C(=O)N[C@@H](C)c3ccc([N+](=O)[O-])cc3)cc12", "Potency": "35.5 µM (active)"}, {"smiles": "O=C(Nc1cccc(C(=O)OCc2cc(=O)n3nc(C4CC4)sc3n2)c1)c1cccc(Cl)c1", "activity change, negative = cell loss": -11.2}, {"smiles": "O=C(O)CCc1ccc(-c2ccc(Cl)cc2)n1-c1cccc(C(F)(F)F)c1", "Potency": "25.1 µM (active)"}, {"smiles": "Cc1cccc(C)c1-n1c(SCC(=O)Nc2ccc(C(=O)O)cc2)nnc1-c1cccc([S+](=O)([O-])N2CCCC2)c1", "activity change, negative = cell loss": -4.71}, {"smiles": "O=C(Nc1ccc(Oc2ccc(Cl)cc2)c(Cl)c1)c1cc(I)cc(I)c1O", "Potency": "10 µM (active)"}, {"smiles": "O=C1NC(=O)c2cc(Nc3ccccc3)c(Nc3ccccc3)cc21", "Potency": "31.6 µM (active)"}, {"smiles": "CCOC(=O)c1cccc(NC(=O)CSc2ncc3c(n2)-c2ccc(Cl)cc2N(Cc2ccccc2)S3(=O)=O)c1", "activity change, negative = cell loss": -13.5}, {"smiles": "O=c1oc2ccccc2cc1-c1nnc(Nc2ccc(Cl)cc2Cl)s1", "activity change, negative = cell loss": -17.8}, {"smiles": "O=C(Nc1cccc(C(=O)OCc2cc(=O)n3nc(C4CC4)sc3n2)c1)c1cccc(F)c1", "activity change, negative = cell loss": -10.7}, {"smiles": "Cc1nc(N=Nc2ccc(S(=O)(=O)O)cc2S(=O)(=O)O)c(COP(=O)(O)O)c(C=O)c1O", "activity change, negative = cell loss": -11.3}, {"smiles": "CCOc1ccc(-c2ccc(Cn3c(CC(C)(C)C(=O)O)c(SC(C)(C)C)c4cc(OCc5ccc(C)cn5)ccc43)cc2)cn1", "Potency": "17.8 µM (active)"}, {"smiles": "CC(C)=CCc1c2c(c3occ(-c4ccc(O)c(O)c4)c(=O)c3c1O)C=CC(C)(C)O2", "Potency": "8.91 µM (active)"}, {"smiles": "CC(=O)N1c2ccc(-c3ccc(C(=O)O)cc3)cc2C(Nc2ccc(Cl)cc2)CC1C", "note": "(stereo not given)", "Potency": "1 µM (active)"}, {"smiles": "N#CC(c1ccc(Cl)cc1)c1c(Cl)cc(-n2ncc(=O)[nH]c2=O)cc1Cl", "note": "(stereo not given)", "Potency": "25.1 µM (active)"}, {"smiles": "O=C(Nc1ccc(C(=O)OCc2cc(=O)n3c4c(sc3n2)CCCC4)cc1)c1ccc(F)cc1", "activity change, negative = cell loss": -5.72}, {"smiles": "CC(=O)C(N=Nc1ccc(S(=O)(=O)Nc2ccccn2)cc1)C(=O)Nc1ccc(Cl)cc1", "note": "(stereo not given)", "activity change, negative = cell loss": -15.2}, {"smiles": "Cc1ccc(NC(=O)c2ccc3c(O)c(S(=O)(=O)c4ccc(Cl)cc4)c(=O)[nH]c3c2)cc1", "activity change, negative = cell loss": -7.33}, {"smiles": "O=c1c(O)c(-c2ccc(O)c(O)c2)oc2cc(O)cc(O)c12", "activity change, negative = cell loss": -12.9}, {"smiles": "CN(C)[C@@H]1C(=O)C(C(=O)NCN2CCCC2)=C(O)[C@@]2(O)C(=O)C3=C(O)c4c(O)cccc4[C@@](C)(O)C3C[C@@H]12", "note": "(stereo not given in full)", "activity change, negative = cell loss": -14.8}, {"smiles": "O=C(O)C1(Cc2cccc(Nc3nccs3)n2)CCC(Oc2cccc(Cl)c2F)CC1", "note": "(stereo not given)", "Potency": "17.8 µM (active)"}, {"smiles": "Cc1oc2c(cc(NS(=O)(=O)c3ccc(Br)cc3)c3ccccc32)c1C(=O)OCc1ccccc1", "activity change, negative = cell loss": -18.7}, {"smiles": "CC1(C(=O)O)NCCc2cc(O)c(O)cc21", "note": "(stereo not given)", "activity change, negative = cell loss": -4.98}, {"smiles": "COc1ccc2c(c1)Oc1nc(-c3ccc(C)s3)nc(SCC(=O)Nc3cccc(C(=O)O)c3)c1C2", "activity change, negative = cell loss": -10.7}, {"smiles": "O=C(Nc1ccccc1)c1ccc2c(O)c(S(=O)(=O)c3ccc(Cl)cc3)c(=O)[nH]c2c1", "activity change, negative = cell loss": -8.31}, {"smiles": "O=C(COc1ccccc1C(=O)OCC(=O)Nc1cccc2ccccc12)Nc1ccc(Br)cc1", "activity change, negative = cell loss": -6.19}, {"smiles": "O=C(O)C(Cc1cc(I)c(O)c(I)c1)c1ccccc1", "note": "(stereo not given)", "Potency": "4.47 µM (active)"}, {"smiles": "COc1cc(Nc2nc3ccccc3nc2NS(=O)(=O)c2ccc(NC(=O)c3ccc(C)c(OC)c3)cc2)cc(OC)c1", "Potency": "4.47 µM (active)"}, {"smiles": "CN(C)[C@@H]1C(=O)C(C(N)=O)=C(O)[C@@]2(O)C(=O)C3=C(O)c4c(O)cccc4C[C@H]3C[C@@H]12", "activity change, negative = cell loss": -13.2}]}]}
